This passage reports INHIBITION results from ChEMBL document CHEMBL4513216, “Probing the Open Global Health Chemical Diversity Library for Multistage-Active Starting Points for Next-Generation Antimalarials” (ACS Infect Dis, 2020).

Structures are written as SMILES. The whole screen tested about 69,000 compounds, of which about 8,600 (12%) showed an effect of 50% or more. Shown is part of a subset that was picked to be rich in strong results.

The assay relates to Plasmodium berghei. Description: Screen against P. berghei liver stage (PbLuc), transformed with Luciferase, at 10uM. The format is functional, HepG2. The note with it: tested at 10 uM.
Take `CNc1nc(CNC(=O)Nc2cccc(OC)c2)cs1`: the INHIBITION is listed as 23.5%. As for `Cc1nc(-c2noc3ccc(C(=O)NCCN4CCOCC4)cc23)cs1`, the figure is 46.7%. The value for `Cc1ccc(-c2cc(C(=O)NCCN3CCCS3(=O)=O)[nH]n2)o1` was -7.25%; that for `CC(CN1CCOCC1)NC(=O)N1CCCC1` (configuration not stated) was -15%. Consider `COCc1cc(N2CCc3onc(-c4cccc(OC)c4)c3C2)ncn1`, for which the INHIBITION is recorded as 82.2%. The value for `CCC(CCO)NS(=O)(=O)c1ccc(Br)cn1` (configuration not stated) was 65.4%. The value for `Cn1nc(CNC(=O)c2ccc3c(c2)OCO3)c2c1CCOC2` was 40.8%; that for `Cc1cccc(C(=O)N2CCN(S(C)(=O)=O)[C@@H](C)C2)c1C` was 40.3%; that for `Cc1cc(C)n(CC2CCCN2C(=O)c2cccc3c2OCCO3)n1` (configuration not stated) was 10.85%. As for `CC(=O)N1CCC(CCc2ccnc(Nc3ccccn3)c2)CC1`, the figure is 40.65%.

As for `NC(=O)Cn1cc(NC(=O)N2CCC(c3ccccc3)CC2)cn1`, the INHIBITION worked out at 31.65%. As for `CCc1cnc(C)nc1NCCSc1nnc(C)n1CC`, the figure is 55.7%; as for `COCCOc1ncccc1C(=O)N(C)c1nccs1`, 45.2%. As for `O=C(O)C1(Cc2cccc(-c3ccc(F)c(F)c3)c2)CCOCC1`, the figure is 58.6%; as for `Cc1nnc(CNC(=O)C2CSCCC(=O)N2)o1` (configuration not stated), -5.22%.

Turning to `COc1ccc2c(ccn2CC(=O)Nc2n[nH]c(C(C)C)n2)c1`, the INHIBITION was 35.7%.

For the compound `CCN(CC)C(=O)CCc1c(C)nc2cc(O)nn2c1C`, the INHIBITION is given as 34.7%. As for `CC(Cn1cccn1)Nc1cnc2ccccc2n1` (configuration not stated), the figure is 24.2%. The value for `N#Cc1nccnc1N1CCC(COCc2ccccc2)C1` (configuration not stated) was 20.8%; that for `CCOC(=O)c1ccccc1NC(=O)CN(C)Cc1ccccc1Cl` was 68.9%; that for `Cc1ccn(-c2cccc(C(=O)N3CCCC(n4ccnc4C)C3)c2)n1` (configuration not stated) was 44.8%. In the case of `CCc1cnc(C)nc1NCCC(=O)N1CCC(C)CC1`, the INHIBITION stood at -21.1%. As for `CC(=O)N1CCCc2sc(C(=O)Nc3ccc(C)nc3)nc21`, the INHIBITION amounted to 34.6%. Turning to `O=C(C1CC(c2cccc(F)c2)=NO1)N1CCc2ccccc21` (configuration not stated), the INHIBITION is -12.2%. As for `Cc1nc(NC(=O)C(C)N(C)Cc2ccc3c(c2)OCO3)sc1C` (configuration not stated), the figure is 46.3%; as for `CCN1CCN(Cc2c(-c3ccco3)[nH]c3ncccc23)CC1`, 29.3%. As for `CCc1nnc(CNC(=O)CCC2CCCCN2C)s1` (configuration not stated), the figure is 6.72%. As for `CC(CN1CCCCCC1)NCc1cc(-c2ccco2)on1` (configuration not stated), the figure is 59.5%; as for `Cn1ncc2c1CN(Cc1ccccc1F)CC2COCC1CC1` (configuration not stated), 49.3%. As for `CC(C)c1n[nH]c(C2CN(C(=O)c3cc4c(s3)CCC4)CCO2)n1` (configuration not stated), the INHIBITION is given as 52.3%.

Regarding `Cc1cccc(NC2CCN(C(=O)Nc3cc(F)ccc3F)CC2)n1`, the INHIBITION worked out at -7.35%. As for `COc1ccc(CN(C)[C@@H]2CN(S(=O)(=O)C(C)C)C[C@H]2O)cc1`, the figure is 2.15%; as for `O=C(NCC1CC1)[C@H]1C[C@@H]2CCN(CCc3ccccc3)C[C@H]2O1`, 54.4%; as for `Cc1nn(C)c(Oc2cccc(F)c2)c1NC(=O)C1CCCO1` (configuration not stated), 29.8%. The value for `CN1CSC[C@H]1C(=O)N1CCC(Cc2ccccc2F)CC1` was -40.6%. As for `CN1CCN([C@@H]2CCN(CC3=Cc4cc(Cl)ccc4OC3)C[C@H]2O)CC1`, the INHIBITION was 62.4%.

For `CC(C)COc1ccccc1CN(C)C(=O)c1cc(=O)[nH]c(=O)[nH]1`, the INHIBITION is reported as 10.6%. As for `COc1cc(C)ccc1C(=O)N1C[C@@H](CN(C)CCO)[C@@H](CO)C1`, the figure is -1.38%; as for `CO[C@H]1C(=O)N(C)C2(CCNCC2)[C@@H]1C(=O)Nc1ccccc1`, 29%; as for `NC(=O)C1(Cc2ccccc2-c2cncnc2)CCCNC1` (configuration not stated), 12.915%. The value for `O[C@@H]1CN(c2noc(C3CC3)n2)CC[C@H]1c1ccc2ccccc2c1` was 51.2%. As for `Cc1nc(CN2CC[C@@H](OCC3CC3)[C@@H]2Cc2cccnc2)cs1`, the figure is 10.5%; as for `CCC(NC(=O)CC1CCN(CC)CC1)c1cn2cccnc2n1` (configuration not stated), -15.3%; as for `CN(C)c1nc2c(c(=O)[nH]1)CCN(C(=O)c1ccc(=O)[nH]c1)C2`, 4.1%.

Turning to `CC(=O)N1N=C(COc2ccc3c(c2)OCO3)OC1c1cccc(Cl)c1` (configuration not stated), the INHIBITION is recorded as 61.5%.

`COc1ccccc1C(=O)NCCCN1CCCC1C(=O)N(C)C` (configuration not stated): the INHIBITION was -1.85%. The value for `O=C(NCC1CCS(=O)(=O)C1)N(Cc1ccccn1)C1CC1` (configuration not stated) was 4.1%; that for `Cc1nc(C)n(C2CCCN(C(=O)CCc3cscn3)C2)n1` (configuration not stated) was 37.9%. The value for `CCNC(=O)[C@@H]1C[C@H](N)CN1c1cc(C(F)(F)F)nc(N2CCCC2)n1` was -122%; that for `O=C(C1CCC2(CCN(CC3CC3)CC2)O1)N1CCCC1` (configuration not stated) was 1.34%. The value for `Cc1cc(NC(=O)Cn2ccccc2=O)n(C)n1` was 11.5%; that for `CC(C)CN(C)Cc1c[nH]nc1-c1ccc(F)cc1F` was 11.9%.

For `CC(C)c1nc(C(=O)N2C[C@@H]3CC[C@H]2CN(C2CCOCC2)C3)cs1`, the INHIBITION was 44.8%.

On to `CCC(Nc1cccc(OC)c1)C(=O)NCc1nc(C)cc(=O)[nH]1` (configuration not stated), for which the INHIBITION was 36.4%.

Regarding `CC(C)N1CCC2(CCCN(C(=O)c3cncn3C)C2)CC1`, the INHIBITION turned out to be 23.1%. As for `O=C(NCCNS(=O)(=O)C1CCCCC1)c1ccccc1`, the figure is 15.4%. As for `CN(Cc1cccnc1)C[C@@H]1OC[C@H]2CN(C(=O)C3CC3)CC[C@H]21`, the INHIBITION worked out at 76.2%. In the case of `Cc1noc(C)c1CN1CC[C@H]2C[C@@H](c3ccncn3)O[C@@H]2C1`, the INHIBITION came out at 21.6%. The value for `CC(=O)c1cc2ncc(C(=O)NC3CCCC3)cc2[nH]1` was 8.52%. In the case of `COCC1COCCC12CCN(S(=O)(=O)c1ccccc1)CC2` (configuration not stated), the INHIBITION worked out at -27.1%. As for `COC(=O)c1cccc(NCC(=O)NC(N)=O)c1`, the figure is -5.92%; as for `COc1ccc(C(=O)c2cnc(C(C)C)n2C)cc1`, 33.9%; as for `CC(C)(C)N1CC(C(=O)N2CC(Oc3ccc(F)cc3)C2)CC1=O` (configuration not stated), 18.5%. As to `Cc1nc(N(C)CCCc2nccn2C)c2nc(C)oc2n1`, the INHIBITION was -26.7%. As to `COc1ccccc1C1(CNc2ncc(S(N)(=O)=O)s2)CC1`, the INHIBITION worked out at -10.9%. As for `O=C(NCC1CC1)C1=NOC2(CCN(S(=O)(=O)c3ccc(F)cc3)C2)C1` (configuration not stated), the figure is -19.1%. As for `CCc1ccc(CNC(=O)c2ccc(N3CCOC3=O)cc2)s1`, the figure is 78.2%; as for `CC(C)c1ccc(-n2ncc(C(=O)NCC3COC(C)(C)O3)c2N)cc1` (configuration not stated), -20.1%. As for `Cc1ccsc1CNC1CCCc2c1cnn2C` (configuration not stated), the figure is -2.19%.

For `Cc1occc1C(=O)Nc1cccc(C(=O)OCC2CCCN2)c1` (configuration not stated), the INHIBITION was found to be -24.7%. Regarding `CCC=C(C)C(=O)NCc1ccnc(OC)c1`, the INHIBITION stood at 42.3%. For the compound `N#Cc1csc(CN(CC(=O)N2CCCC2)CC2CCCO2)c1` (configuration not stated), the INHIBITION was 70.9%. In the case of `COc1ccc(C)cc1S(=O)(=O)N[C@H]1CN(C(C)=O)C[C@@H]1C1CC1`, the INHIBITION is recorded as 35.4%. Consider `c1cc(CCN2CCN(c3ccc4nncn4n3)CC2)ccn1`, for which the INHIBITION was -33.7%.

Consider `Cc1ccc(OCC(=O)N2CCOCC(O)(CN3CCCC3)C2)cc1C` (configuration not stated), for which the INHIBITION turned out to be 37.9%. For the compound `CCOCc1cncc2c1CCN(C(=O)c1cscn1)C2`, the INHIBITION is on record as 62%.

Consider `Cc1ccsc1CN(C)Cn1nccc1-c1cccnc1`, for which the INHIBITION is 5.79%.

As to `COc1ccccc1C(=O)Nc1cc(CC(C)C)nn1C`, the INHIBITION was 12.7%.

On to `Cc1nc(-c2ccc(Cl)s2)sc1C(=O)NC(C)(C)C(N)=O`, for which the INHIBITION is -39.95%. The value for `COc1ccc(Cc2noc(C3=NN(C)C(=O)CC3)n2)cc1OC` was 53.8%. The value for `c1cnc2c(c1)cc(C1CCOCC1)n2CCN1CCOCC1` was 32.4%; that for `CC(NCCCn1cccn1)c1ccc(N2CCCS2(=O)=O)cc1` (configuration not stated) was 5.58%; that for `CCN(CC)Cc1nc2c(o1)CN(C(=O)c1ccc3[nH]ccc3c1)C2` was 0.804%. With `CN(C)Cc1nc2c(o1)CN(S(=O)(=O)c1cccs1)C2`, the INHIBITION is recorded as 34%. Consider `Fc1ccccc1CN1CCC[C@@H](Cn2nnc(-c3cccs3)n2)C1`, for which the INHIBITION is listed as 22.62%. As for `CC(C)Cc1nnc(NC(=O)NC(CCO)c2cccs2)s1` (configuration not stated), the figure is 36%. As for `CS(=O)(=O)N[C@@H]1CN(C(=O)c2ccccn2)[C@@H]2CCCO[C@@H]21`, the INHIBITION is 37.5%. For the compound `CCC1c2ccccc2CCN1CCCS(C)(=O)=O` (configuration not stated), the INHIBITION is 50.6%. The value for `COc1ccc(-n2cnnc2CC2CCNCC2)cc1` was 65.7%; that for `O=C(c1cccc(F)c1)N1CCCC1c1ncc2c(n1)CCNC2` (configuration not stated) was 36.7%.

For `CCOCCN1CCN(CC(=O)N2CCCC2)CC1C` (configuration not stated), the INHIBITION came to 66.5%.

For the compound `CC1CCN(S(=O)(=O)N2CCC(Oc3cnccn3)CC2)CC1`, the INHIBITION is recorded as 19.6%.

Take `CN(Cc1csc(-c2ccccc2)n1)C(=O)CCNS(C)(=O)=O`: the INHIBITION stood at -47.9%. For the compound `O=C(NCC1(c2ccc(F)cc2)CCCC1)N1CCOC(CO)C1` (configuration not stated), the INHIBITION is -14.3%. Turning to `CN(Cc1noc2c1CCCC2)C(=O)Nc1ccc2oc(=O)n(C)c2c1`, the INHIBITION is recorded as 36.4%.

Consider `Cc1ccc(CN2C[C@@H]3COC[C@@H](NS(C)(=O)=O)[C@@H]3C2)o1`, for which the INHIBITION amounted to -6.02%. `Cc1cccc(C(=O)N2CCN(CCC(C)C)CC2)n1`: the INHIBITION is 50.3%.

In the case of `Cc1nn(C)c(C)c1CN(C)C1CCN(c2ncnc3[nH]cnc23)CC1`, the INHIBITION was 48.9%. Regarding `CC(=O)Nc1nc2c(s1)CN(CC(=O)Nc1ccc(C)c(Cl)c1)CC2`, the INHIBITION was 24.2%. `CNC(=O)CN1CCOC(c2cccc(N)n2)C1` (configuration not stated): the INHIBITION came to -5.8%. Regarding `Cc1ccsc1C(O)CNS(=O)(=O)Cc1ccc(F)cc1` (configuration not stated), the INHIBITION was found to be 9.96%.

For `O=C(N1CCOCC1)N1C2CCC(O)(CC2)C1CN1CCOCC1` (configuration not stated), the INHIBITION amounted to 44.2%.

With `O=C(c1ccccc1)N1CC[C@H]2C[C@@H](c3nnc(C4CC4)o3)O[C@@H]2C1`, the INHIBITION worked out at 38.5%. As for `CC(C1CCN(C(=O)c2coc(CN3CCOCC3)c2)CC1)N(C)C` (configuration not stated), the figure is 35.8%; as for `COCCC(=O)N1CCC2(COCc3cnc(-c4cccnc4)nc32)C1` (configuration not stated), 33.1%; as for `Cc1ccc(CN2CCC3(CC(C(=O)NCC4CC4)=NO3)C2)cc1C` (configuration not stated), 31.2%. As for `CCc1noc(C(C)N2CCN(CCOCC(F)(F)F)CC2)n1` (configuration not stated), the INHIBITION came to -5.545%. As for `COc1cccc(C(=O)N2CCN(C(=O)CCn3ccnc3)CC2)c1`, the figure is 55%. Consider `Cc1cc(O)nc(C2CCCN(CCO)C2)n1` (configuration not stated), for which the INHIBITION is -0.232%. On to `CN1CCN(c2ccccc2NC(=O)c2ccco2)CC1`, for which the INHIBITION is recorded as 50.4%. As for `Cc1ccc(CN(Cc2[nH]cnc2C)C2CC(C)(C)NC(C)(C)C2)o1`, the figure is 38.2%. The value for `Cc1cnn(CC2CCCCN2C(=O)c2ccc3[nH]c(=O)[nH]c3c2)c1` (configuration not stated) was 39.2%; that for `Cc1cccc(-c2nc(CN3CCCC3Cn3cc(C)cn3)no2)c1` (configuration not stated) was 83.2%. As for `Cc1ccc(S(=O)(=O)NC(=O)CCC2CCCO2)cc1` (configuration not stated), the figure is -7.35%; as for `O=S(=O)(NC1CCCCC12OCCO2)c1cc(F)cc(F)c1` (configuration not stated), 6.83%; as for `O=S(=O)(Cc1c(F)cccc1F)NCCOc1cccnc1`, 42.4%. Turning to `CCOC1CC2(CCN(Cc3nccn3C)CC2)C1`, the INHIBITION was determined as -11.6%.
